Results published in PubChem BioAssay AID588726 (The Scripps Research Institute Molecular Screening Center, 2011).
The whole screen tested about 360,000 compounds, of which about 8,200 (2.3%) were called active. The sample as a whole holds a higher share of actives than the screen did. Values without a mark were called inactive. Cut-off read from the data, not from the text of the source: active = inhibition above about 27%; inactive = the rest.

target: Fructose-bisphosphate aldolase (Mycobacterium tuberculosis (strain ATCC 25618 / H37Rv)) (UniProt P9WQA3); assay: Mtb FBA enzyme inhibitors, primary screen, biochemical, fluorescence, strain H37Rv (AID 588726);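 note: 0% = vehicle and 100% = reference inhibitor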; settings: purified M. tuberculosis FBA, fluorescence read-out, at 1 µM, stronger effect = higher value
Sequence (P9WQA3 whole entry, looked up): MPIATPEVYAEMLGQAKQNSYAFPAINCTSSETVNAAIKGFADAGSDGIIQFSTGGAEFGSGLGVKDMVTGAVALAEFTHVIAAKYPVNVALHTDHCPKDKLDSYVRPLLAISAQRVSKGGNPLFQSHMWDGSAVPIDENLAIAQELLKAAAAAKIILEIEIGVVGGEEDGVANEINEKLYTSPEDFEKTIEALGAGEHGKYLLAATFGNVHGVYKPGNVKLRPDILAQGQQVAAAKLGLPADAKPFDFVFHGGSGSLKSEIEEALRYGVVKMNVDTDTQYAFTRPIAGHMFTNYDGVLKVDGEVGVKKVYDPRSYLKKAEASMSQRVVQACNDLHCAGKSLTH

Compound | inhibition
CCOC(=O)C1=C(N)N(c2ccc(C)cc2)C2=C(C(=O)CCC2)C1c1cccs1 (centres undefined) | -1.49%
COc1ccc2oc(N)nc2c1 | 0.46%
CC(C)C(C(=O)NC1CCCCC1)N(CC1CCCO1)C(=O)CNS(=O)(=O)c1ccc(F)cc1 (centres undefined) | -0.74%
CN(CCc1ccccn1)C1CCCN(S(=O)(=O)c2ccccc2Cl)C1 (centres undefined) | -1.97%
Nn1c(SCC(=O)NC(=O)NC2CCCC2)nnc1-c1ccccc1F | 0.25%
CC1CCCCN1C(=O)CCS(=O)(=O)Cc1ccccc1 (centres undefined) | -0.22%
Cc1onc(-c2ccc(Cl)cc2)c1-c1ccnn1S(=O)(=O)c1ccc(Cl)cc1 | -3.96%
CN(CC(=O)Nc1ccc(F)cc1)CC(=O)N1CCCCC1 | -1.7%
Cc1nc2ccc(C(=O)N3CCSCC3)cc2s1 | -8.83%
O=S(=O)(c1ccccc1)N1CN(Cc2ccc(F)cc2)c2nc3ccccc3nc21 | 1.18%
O=C1NC(c2cc3c(cc2Cl)OCO3)Oc2ccccc21 (centres undefined) | 0.96%
O=C(CCN1C(=O)C2C3CCC(C3)C2C1=O)Nc1ccc(Cl)cc1Cl (centres undefined) | 3.23%
Cc1c(C)c2cc3c4c(oc3c(C)c2oc1=O)CCCC4 | 2.57%
Cc1ccc(C(=O)NNC(=O)CSc2nnc3ccccn23)cc1 | 0.48%
O=C(CC[C@H]1O[C@@H](n2ccc(=O)[nH]c2=O)[C@H](O)[C@@H]1O)N[C@H](Cc1ccccc1)C(=O)NCc1ccco1 | 1.72%
CCCc1c(C)nc2scc(-c3ccc(Cl)cc3)n2c1=O | 0.91%
CCCCc1nc(NCCN)c(C#N)c2c1CSC(C)(C)C2 | 5.12%
CCOC(=O)CSc1nc(C)cc2c1C(=O)OC2 | -3.48%
COc1ccc(S(=O)(=O)N(C)C[C@H]2Oc3c(NC(=O)Nc4ccc5c(c4)OCO5)cccc3C(=O)N([C@H](C)CO)C[C@@H]2C)cc1 | 112% (active)
O=C(CCN1CCCCC1)Nc1ccc(F)c(F)c1 | -0.67%

Compound | inhibition
Cc1cccc(C(=O)Nc2ccc3c(c2)C(=O)N(CC(C)C)C3=O)c1 | 8.31%
Cc1cc(C(=O)OCC(=O)NCc2ccco2)c(C)n1-c1ccccc1 | -0.83%
Cc1ccc2c(CN3CCN(S(=O)(=O)c4ccccc4C(F)(F)F)CC3)cc(=O)oc2c1 | 2.71%
COc1ccccc1CN(C)C(=O)c1cc2ccccc2o1 | 2.4%
CCN(C(=O)c1cc([N+](=O)[O-])ccc1NCc1cccnc1)c1ccccc1 | 2.57%
COc1ccccc1CNC(=O)C1CCN(c2nc3ccccc3o2)CC1 | 0.23%
Cc1ccc(C2Nc3cccc4cccc(c34)N2)cc1 | 49.3% (active)
COc1ccc2c(CC(=O)OCC(=O)Nc3ccccc3[N+](=O)[O-])coc2c1 | 2.62%
CCCc1nc2oc3c(=O)[nH]cnc3c2c2c1COC(C)(C)C2 | 40.7% (active)
CN1C(=O)C2(OCCCO2)c2cc(Cl)ccc21 | 1.91%
O=C(NCc1ccco1)c1sc2cccc(F)c2c1Cl | 5.05%
Cc1ccc(NC(=O)C2(N3CCC3=O)CCCCC2)cc1 | -1.03%
COCC(C)OC(=O)c1c(N)n(CCCN2CCOCC2)c2nc3ccccc3nc12 (centres undefined) | 104% (active)
Cc1cccn2c(=O)c3cc(C(=O)NCCN4CCOCC4)c(=N)n(Cc4cccnc4)c3nc12 | 131% (active)
CC/C(=N/Nc1ccccc1)c1cnnc(SC)n1 | 0.39%
CC(=O)NCC(=O)N1CCCC(C(=O)c2ccc3c4c(cccc24)CC3)C1 (centres undefined) | 33.7% (active)
COc1ccc(C(=O)NN2C(=O)C3C(c4ccccc4)C=CC(c4ccccc4)C3C2=O)cc1 (centres undefined) | 1.1%
COc1cc2c(-c3ccc4c(c3)OCO4)c(-c3ccsc3)oc(=O)c2cc1OC | 2.51%
CCCOc1ccc(-c2c(C(=O)N/N=C/c3ccco3)nnn2-c2nonc2N)cc1 | 4.8%
COc1ccccc1C(=O)Nc1cccc(C(=O)N2CCOCC2)c1 | 3.07%

Compound | inhibition
CCOc1ccc(NC(=O)c2ccc(NC(=O)C3CCCO3)cc2)cc1 (centres undefined) | 0.48%
O=C(NCCN1CCN(Cc2ccccc2)CC1)c1cc2c(=O)[nH]c3ccccc3c2s1 | 47.8% (active)
O=S(=O)(c1ccc(Cl)s1)N1CCC2(CC1)OCCO2 | 0.69%
Cc1sc2ncnc(SCC(=O)Nc3ccc(CN4CCCC4)cc3)c2c1C | -0.95%
COc1ccc(-c2oc3ncnc(NCCCO)c3c2-c2ccc(OC)cc2)cc1 | 58.3% (active)
O=C(Nc1ccc(Cl)cc1)C1Cc2c(-c3ccc4c(c3)OCO4)ccnc2O1 (centres undefined) | 26.8%
CCOc1ccc(C(=O)CCC(=O)NC2=NCCS2)cc1 | -2.69%
CC(=O)C(C)n1cnc2scc(-c3ccc(C)cc3)c2c1=O (centres undefined) | -0.72%
OC(CN=c1sc2ccccc2n1CC(O)COc1ccccc1)COc1ccccc1 (centres undefined) | -7.04%
Cc1c(Br)c([N+](=O)[O-])nn1C(C)C(=O)Nc1nccs1 (centres undefined) | 0.22%
CC[C@@H](C)[C@H](NC(=O)CCc1c(C)c2cc3c4c(oc3c(C)c2oc1=O)CCCC4)C(=O)O | 27.5% (active)
CCCC(C)n1[nH]c(=O)c2c(C)cc(C)nc21 (centres undefined) | 4.12%
O=P(O)(CP(=O)(c1ccccc1)c1ccccc1)c1ccccc1O | -1.86%
Cc1cccc(-c2nc3ccc(C(=O)NCCN4CCN(C)CC4)cc3nc2-c2cccc(C)c2)c1 | 25.3%
COc1c(O)cccc1-c1nnn(CCC(=O)OCC(=O)c2ccccc2)n1 | 0.78%
Cc1ccc(NC(=O)Cc2nc(COC(=O)C(C)NS(=O)(=O)c3ccc(C)cc3)cs2)cc1 (centres undefined) | 3.71%
COCCNc1ncnc2c1ncn2[C@H]1CN(Cc2ccc(OC)cc2)C[C@@H](CO)O1 | 1.53%
COc1cc(NC(=O)c2ccccc2NS(=O)(=O)c2ccc(Cl)s2)cc(OC)c1 | 2.51%
CCOC(=O)C1CCN(C(=O)COc2cccc3ccccc23)CC1 | -4.37%
